Assay outcomes: PubChem BioAssay, Center for Chemical Genomics, University of Michigan
Dicer inh: human Dicer pre-microRNA cleavage inhibition | AID 1347074 | actives 6% (n = 47,000) | z-score at 25 µM | cat-ELCCA pre-miR-21 Dicer processing, chemiluminescence; hits give high values; in the data active = z-score above about 3, passing the limit was not always enough;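 also: plate controls were vehicle for no effect and no enzyme for full effect; higher signal means more uncleaved substrate so more Dicer inhibition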
The depositor's hits bear a star; ! = a repeat was not active. The full list was thinned out, with hits kept by preference.

SMILES	Dicer inh
Oc1[nH]c2ccccc2c1N=Nc1nc(-c2ccc(-c3ccccc3)cc2)cs1	1.4
COc1ccc(OC)c(N2C(=O)CC(Sc3nc4ccccc4s3)C2=O)c1 (stereo not given)	0.23
O=C1C(Oc2ccccc2)C(c2ccc3c(c2)OCO3)N1Cc1ccc2c(c1)OCO2 (stereo not given)	0.72
CC1(C)CC(=O)C2=C(C1)NC1=C(C(=O)c3ccccc31)C2c1ccc([N+](=O)[O-])o1 (stereo not given)	5.5*
O=C(Cn1cc(C(=O)c2ccco2)c2ccccc21)NCCc1c[nH]c2ccccc12	4*
O=C1CC(C(=O)Nc2ccc(Br)cc2)n2c(nc3ccccc32)N1 (stereo not given)	5.1*
CC(=O)c1ccc(C#N)c(SCC(=O)c2ccccc2)n1	0.91
CC1=CCC2C(=O)N(c3ccc(C(=O)O)cc3)C(=O)C2C1 (stereo not given)	-0.37
COc1ccc(/C(O)=C2\C(=O)C(=O)N(CCN3CCNCC3)C2c2ccc(OC)cc2)cc1 (stereo not given)	0.81
Cc1c(Br)c([N+](=O)[O-])nn1CC(N)=O	-0.4
CSc1nc(-c2ccco2)nn1C(C)=O	-4.5
Cc1cccc(C)c1NC(=S)N(Cc1ccccc1)Cc1ccc2c(c1)OCO2	-0.37
CCOC(=O)c1cnc(NNC(C)=O)nc1C(F)(F)F	3.1*
CCOc1ccc(N2CC(c3nc4ccccc4n3CC)CC2=O)cc1 (stereo not given)	2.9
Clc1ccccc1Cn1nnc2c(N/N=C/c3cccnc3)ncnc21	-1.9
O=C(CSc1nc2ccccc2nc1N1CCOCC1)NCc1cccs1	3*
Nc1c(-c2ccc(Cl)cc2)cnc2c(-c3ccccc3)cnn12	3.1*
Cc1ccc(C2Nn3c(nnc3-c3ccccc3)SC2C(=O)NCC2CCCO2)cc1 (stereo not given)	0.82
Cc1cccc(NC(c2ccc3c(c2)OCO3)c2ccc3cccnc3c2O)n1 (stereo not given)	2.3
O=C1c2ccccc2-c2nc3cc(C(F)(F)F)ccc3nc21	-1.7
CCOC(=O)c1cnc2c(-c3ccccc3)c(C(F)(F)F)sc2c1OCC	-0.56
O=C(Oc1ccc2ccccc2c1)Oc1ccc2ccccc2c1	0.39
CCOC(=O)CSc1nnc2c(n1)[nH]c1ccccc12	-0.83
NC(=O)NS(=O)(=O)c1ccc(N)cc1	1
O=C(O)CSCC(=O)Nc1ccc(Cl)cn1	-0.42
SMILES	Dicer inh
Cc1nn(C(=O)c2cccs2)c(C)c1Cc1c(F)cccc1Cl	-1.8
Clc1ccc2nc3c(nc2c1)Nc1ccccc1S3	0.76
COC(=O)/C(C#N)=C/c1ccccc1Cl	-0.12
O=C(O)c1ccc(N2C(=O)CCC2=O)cc1	4.8*
O=C(CN1CC(=O)Oc2ccccc21)Oc1ccc(F)cc1	-1.2
O=C(Nc1c(-c2ccccc2)nc2ccc(Cl)cn12)c1ccco1	1.3
OCCNc1ncnc2c1c(-c1ccccc1)c(-c1ccccc1)n2Cc1ccco1	5.9*
COc1ccc(SCCc2nnc(SCC(=O)Nc3ccc(F)cc3)n2C2CC2)cc1	1.7
O=S(=O)(c1ccc(NC(=S)NC2CCCCC2)cc1)N1CCCCC1	0.42
CCCSc1sc(C(=O)OC)c2c1C(=O)CC(C)(C)C2	-0.81
COC(=O)COc1ccc2c(=O)c(Oc3ccccc3Br)c(C(F)(F)F)oc2c1	3.5*
C=CCn1c(SCC(=O)NCCN2CCOCC2)nc2sc3c(c2c1=O)CCCC3	-0.32
COc1ccc(C2NC(=O)c3ccccc3N2)cc1O (stereo not given)	1.3
Cc1ccc2oc(-c3cccc(N)c3)nc2c1	1.5
Cc1ccc(C2C3=C(Nc4c2c(=O)[nH]c(=O)n4C)c2ccccc2C3=O)cc1 (stereo not given)	2.2
COc1ccc(Cc2nc3c4c5c(sc4ncn3n2)C(C)(C)NC(C)(C)C5)cc1OC	0.14
CCOC(=O)CCCCCN1C(=O)c2cccc3cccc(c23)C1=O	-0.47
Cc1ccc(C(=O)/C=C/Sc2ccccn2)cc1	0.72
NC(=O)c1cc[n+](CC2=C(C(=O)O)N3C(=O)[C@@H](NC(=O)[C@@H](c4ccccc4)S(=O)(=O)[O-])[C@H]3SC2)cc1	3.7*!
Cc1ccccc1OC1C(=O)N(Cc2ccc3c(c2)OCO3)C1c1ccc2c(c1)OCO2 (stereo not given)	0.63
CCOC(=O)CC(C)Nc1cc(NC(C)=O)ccc1OC (stereo not given)	-1.5
Clc1cccc(CNCc2ccc3c(c2)OCO3)c1	-0.32
O=S(=O)(Nc1ccccc1N1CCCCC1)c1ccc(C(F)(F)F)cc1	3.3*
O=C(Cn1cc(Cl)c(=O)c(Cl)c1)N/N=C/c1ccc([N+](=O)[O-])s1	-4.5
CCCCC(=O)N1c2ccccc2NC2=C(C(=O)CC(C)(C)C2)C1c1cccs1 (stereo not given)	1
SMILES	Dicer inh
FC(F)(F)c1ccc2cc(CSc3ccc(Cl)cc3)ccc2n1	-2.5
FC(F)(F)c1ccc(-c2nc(-c3cc(-c4ccccc4)no3)cs2)cc1	1.2
CC1(C)CN=C(N(C(=O)Nc2ccc(Cl)c(Cl)c2)c2ccccc2)S1	-1.2
Cc1ccc(Sc2ccc(/C=C3/SC(=S)NC3=O)cc2[N+](=O)[O-])cc1	4.6*
CCCCc1c(O)nc(SCCN(C)C)n(-c2ccccc2)c1=O	0.39
NCC1OC(O[C@@H]2[C@H](O)C(OC3C(O)C(N)CC(N)C3OC3OC(CO)C(O)C(O)C3N)O[C@@H]2CO)C(N)C(O)C1O (stereo not given in full)	-1.2
CC(=O)Nc1ccc(NC(=O)CCC(=O)O)cc1	-1.3
N#C/C(=C1C=C/C(=N\O)C(Br)=C/1)c1ccccc1	-0.66
CC[n+]1c(/C=C/c2ccc(N(C)C)cc2)ccn1-c1ccccc1	3.3*
